Bioassay records from PubChem.
This is a sample that favours compounds with a hit; in the whole collection about 6.1% have one here.
Luciferase inh: qHTS Assay for Inhibitors of Firefly Luciferase; purified firefly luciferase, luminescence, 8 min; Potency, µM (top dose mostly 57.1 µM), usual class: inhibitors; 2.2% of 72,000 active; AID 411, 2009; also: nearly all actives have a fitted effect of over 40% in size
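Compounds were tested as concentration series (qHTS) against purified P. pyralis luciferase with luciferin and 10 uM ATP in 50 mM imidazole pH 7.2, 50 mM KCl, 7 mM MgCl2, 0.01% Tween 20, 0.05% BSA. Luminescence was read after 8 min at ambient temperature.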
15-hLO inh: qHTS Assay for Inhibitors of 15-hLO (15-human lipoxygenase) | purified 15hLO-1, xylenol orange hydroperoxide absorbance | Potency, µM (highest dose often 57.1 µM), usual class: inhibitors | 1.4% of 74,000 active | AID 887, 2007; also: nearly all actives have a fitted effect of over 55% in size
Target sequence (P16050 whole entry, looked up): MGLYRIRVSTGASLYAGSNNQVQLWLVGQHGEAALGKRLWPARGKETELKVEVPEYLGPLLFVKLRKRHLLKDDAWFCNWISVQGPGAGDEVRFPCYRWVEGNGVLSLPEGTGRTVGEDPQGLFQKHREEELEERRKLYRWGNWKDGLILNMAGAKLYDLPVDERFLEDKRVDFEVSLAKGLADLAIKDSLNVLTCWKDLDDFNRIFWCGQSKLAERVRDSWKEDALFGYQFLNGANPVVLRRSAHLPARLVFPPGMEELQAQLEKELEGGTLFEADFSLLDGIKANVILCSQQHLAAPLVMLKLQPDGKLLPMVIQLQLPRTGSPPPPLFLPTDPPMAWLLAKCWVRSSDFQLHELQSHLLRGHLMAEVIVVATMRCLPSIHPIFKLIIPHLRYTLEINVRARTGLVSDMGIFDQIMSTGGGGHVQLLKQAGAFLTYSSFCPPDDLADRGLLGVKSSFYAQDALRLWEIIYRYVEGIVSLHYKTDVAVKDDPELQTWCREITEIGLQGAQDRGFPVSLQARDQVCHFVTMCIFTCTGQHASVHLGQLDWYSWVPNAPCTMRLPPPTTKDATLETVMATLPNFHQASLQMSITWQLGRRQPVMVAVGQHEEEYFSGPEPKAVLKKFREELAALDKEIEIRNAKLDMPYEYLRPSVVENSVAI
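Purified human 15hLO-1 (40 nM) in 25 mM Hepes pH 7.5, 0.01% Triton X-100, preincubated 15 min RT with compound, then 50 uM arachidonic acid for 6 min. Hydroperoxide read by ferrous/xylenol orange, 30 min; 573/405 nm absorbance ratio gave progress.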
ERK AVP block: qHTS Assay for Inhibitors of the ERK Signaling Pathway using a Homogeneous Screening Assay; HEK293-V1b, vasopressin-stimulated pERK AlphaScreen; Potency, µM (series often up to 57.5 µM), hits mostly inhibitors; 0.99% of 72,000 active; also: nearly all actives have a fitted effect of over 55% in size
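Phosphorylated ERK1/2 detected via AlphaScreen bead proximity in lysates of V1b-expressing HEK293 cells given 25 nM vasopressin for 5 min after 30 min compound exposure (37 °C). AC50 from Hill equation; basal DMSO 0%, vasopressin 100%.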
PK Bst: Pyruvate Kinase. purified pyruvate kinase, luminescence ATP production; ribose 5-phosphate activator present at AC10. Potency, µM. 1.2% of 51,000 active. AID 361, 2006; in the data active = potency below about 11 µM; inconclusive = mostly about 12 µM to 25 µM;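 the screen sought inhibitors and activators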
Tau filament bind: qHTS Assay for Tau Filament Binding | Potency, µM (series often up to 57.1 µM) | 2% of 71,000 active | Microtubule-associated protein tau (Homo sapiens), P10636 | recombinant tau filaments, thioflavin S fluorescence, 15 h; filaments grown with octadecylsulfate alongside compound;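 also: actives lower thioflavin S fluorescence by blocking filaments or displacing dye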
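Read-out: ThS fluorescence, 450 nm excitation/510 nm emission; lower signal marks blocked filament formation or displaced dye. Tau at 1 uM with 30 uM ODS, 10 uM ThS, 5 mM DTT, 100 mM NaCl, 10 mM HEPES pH 7.4; 15 h, 37 C.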
Hsp90 Hop PPI: qHTS Assay for Disrupters of an Hsp90 Co-Chaperone Interaction | Hsp90 C-terminal peptide / TPR2A (Hop) interaction, human | AlphaScreen TPR2A-His6 binding biotin-Hsp90 C-terminal peptide | Potency, µM (titrated, usually from 57 µM) | 0.44% of 71,000 active; active = well fitted curve in either direction with a large enough effect; inconclusive = small, poorly fitted or top-dose-only effect, or another doubt
Numbers stand for hits; n = inactive; u = inconclusive; x = no result shown; [ ] = remark or other dose. Unless noted, calls follow the shape of the dose curve; as a rule, active = well fitted curve in the direction sought with a large enough effect; inconclusive = small, poorly fitted or top-dose-only effect, or another doubt; inactive = no such curve, though single readings can be large; an effect the other way counts as inactive or inconclusive.

SMILES	Luciferase inh	15-hLO inh	ERK AVP block	PK Bst	Tau filament bind	Hsp90 Hop PPI
CC(C)Nc1ncnc2c1cnn2-c1ccccc1	7.9µM	n	x	x	n	n
CCOC(=O)c1ccc2nc(NC(NC(C)=O)(C(=O)OC)C(F)(F)F)sc2c1 (stereo not given)	n	x	x	n	x	x
O=C1C=C[C@@H](O)[C@H]2[C@@H]3C(=O)N(C[C@@H]4CCCO4)C(=O)[C@@H]3CC[C@H]12	n[11.4 µM]	n[11.4 µM]	n[11.5 µM]	x	x	x
CCc1cc(C(=O)Cc2nc3ccccc3[nH]2)c(O)cc1O	10µM	n	n	n	n	n
Cc1ccc(C)c2[nH]c(=O)c(CN(Cc3ccc4c(c3)OCO4)Cc3nnnn3Cc3ccco3)cc12	n	25µM	n	n	n	n
Cc1cnc(CNc2cc(-c3ccccc3CN(C)C)ncn2)cn1	n[2.29 µM]	n	n	x	n	n
CN(C)c1ncc2nc(-c3cc(F)cc(F)c3)c(=O)n(Cc3cccs3)c2n1	n[11.4 µM]	7.9µM	n	x	n	n
O=C1Nc2ccc(S(=O)(=O)N3CCCCCC3)c3cccc1c23	n	15.8µM	x	x	25.1µM	n
CCCCCCCCCC(=O)N[C@@H](CN1CCOCC1)[C@@H](O)c1ccccc1	n	n	n	x	n	n
CCOC(=O)C1CCCN(c2ccc(NC(=O)c3snc4c(=O)[nH]cnc34)cc2)C1 (stereo not given)	n	n	u	n	16µM	n
COc1cccc(CCc2ccccc2OCC[C@@H]2C[C@@H](O)CN2C)c1	x	20µM	n	x	x	x
CCc1nnc(NC(=O)CSc2nc3c(cc2C#N)CCC3)s1	3.16µM	n	n	x	n	n
CCN(CC)C(=O)C(C)N(C#N)c1nc(NC(C)C)nc(NC(C)C)n1 (stereo not given)	n	n	n	x	n	n
CC(C)(C)c1ccc(OCc2nc(-c3ccccn3)no2)c(Br)c1	u	n	n	x	n	u
O=C(NCCCn1ccnc1)c1cn(-c2ccccc2)nc1-c1ccccc1	13µM	n	u	x	n	n
O=S(=O)(c1cccc2c(I)cccc12)N1CCCNCC1	n	n	n	x	n	n
COC(=O)CSc1nc2c(c(-c3ccco3)c1C#N)CCCC2	n	10µM	n	n	16µM	n
COc1ccc(O)c(-c2cc(-c3cccs3)[nH]n2)c1	15.8µM	25.1µM	n	u	n	n
Cc1nc(NC(=O)c2ccccc2)sc1-c1csc(N)n1	15.8µM	n	n	n	n	n
COc1ccccc1-c1nccc(NCc2cccs2)n1	n[2.29 µM]	10µM	u	x	n	n
O=C(Nc1ccc(N2CCCC2)c(Cl)c1)c1ccc(Br)o1	u	n[11.4 µM]	u	x	4µM	u
COc1ccc(-n2c(=O)c(C)nc3cnc(Oc4cccc(Cl)c4)nc32)cc1	n[11.4 µM]	n	n	x	n	n
O=C1CSC(c2ccco2)N1 (stereo not given)	n	n	n	x	n	n
OC(CN1CCN(c2ccccn2)CC1)Cn1c2ccccc2c2ccccc21 (stereo not given)	n	n	u	n	n	n
Nc1ncnc2c1ncn2[C@@H]1O[C@@H](COP(=O)(O)OP(=O)(O)OP(=O)(O)OP(=O)(O)OC[C@@H]2O[C@@H](n3cnc4c(N)ncnc43)[C@@H](O)[C@H]2O)[C@H](O)[C@@H]1O	n	n	n	x	n	n
SMILES	Luciferase inh	15-hLO inh	ERK AVP block	PK Bst	Tau filament bind	Hsp90 Hop PPI
CC(=O)Nc1ccc2oc(-c3ccccc3Br)nc2c1	10µM	n	n	u	n	n
O=C(N/N=C1/C[C@@H](O)[C@@H](O)[C@@H]2[C@@H]3C(=O)N(c4cccc(Oc5ccccc5)c4)C(=O)[C@H]3CC[C@H]12)OCc1ccccc1	n[11.4 µM]	n[11.4 µM]	n[11.5 µM]	x	x	x
O=C(Nc1ccc(Cl)cc1)c1ccc2c(c1)OCO2	4µM	n	n	x	n	n
CCCC[C@H]1C[C@@H]1[C@@H]1N(P(=O)(c2ccccc2)c2ccccc2)C[C@@](O)(c2ccccc2)CC12CC2	x	x	n	x	n	n
N#CC1=C(N)Oc2n[nH]c(-c3cccs3)c2C1c1cccnc1 (stereo not given)	n	n	n	n	n	n
Cn1cccc1C(=O)N1CCC2(CCCN(Cc3ccc(C#N)cc3)C2)CC1	n[11.4 µM]	n	n	x	n	n
COc1ccc(O[C@H]2C=C[C@@H](c3ccccc3)O[C@H]2COC(=O)CC/C(C)=N\OC[C@@H](C)[C@H](OCc2ccccc2)C(C)C)cc1	n[11.4 µM]	n[11.4 µM]	n[11.5 µM]	x	x	x
Cc1ccccc1-c1ccc(Nc2ccc(N3CCOCC3)cc2)nn1	n	n	u	n	15.8µM	n
COC(=O)CSc1ncnc2c1sc1nc(-c3ccco3)c3c(c12)CC(C)(C)OC3	n	x	x	n	x	x
Cc1ccc(C)c(NS(=O)(=O)c2c(C)ccc3nsnc23)c1	n	n	n	n	13µM	n
O=S1(=O)N=C(Nc2ccc(N3CCOCC3)cc2)c2ccccc21	12.6µM	n	n	x	n	n
CS(=O)(=O)N1CCC2(CCCN(Cc3ccc(C#N)cc3)C2)CC1	n[11.4 µM]	n	n	x	n	n
O=C1C[C@@H](O)[C@@H](O)[C@@H]2[C@H]3C(=O)N(c4ccc(F)cc4F)C(=O)[C@@H]3CC[C@H]12	n[11.4 µM]	n[11.4 µM]	n[11.5 µM]	x	x	x
O=C(O)CC[C@@]1(c2ccccc2)NC(=O)NC1=O	n[11.4 µM]	n[11.4 µM]	n[11.5 µM]	x	n[11.4 µM]	n[11 µM]
O=S1(=O)c2cccc3cccc(c23)N1Cc1ccc(-c2nnco2)cc1	n	n	n	1.5	n	n
Cn1cccc1-c1nc2ccc(NC(=O)c3ccco3)cc2[nH]1	u	n	n	n	n	n
Nc1nc2c(s1)CCc1c-2cnn1-c1ccccc1	7.94µM	2.51µM	25.1µM	10.1	20µM	n
Cc1cc(C(=O)Nc2nc3ccc(S(C)(=O)=O)cc3s2)c(C)o1	2µM	n	n	x	n	n
CC(=O)NCCNc1ncncc1-c1ccccc1CN(C)C	n[2.29 µM]	n	n	x	n	n
COc1ccc(OC)c(NC(=O)C2CCC(CNc3c(N4CCC(C)CC4)c(=O)c3=O)CC2)c1 (stereo not given)	n	n	u	x	3.2µM	n
COc1cc(NC(=O)CC(C)C)ccc1NC(=O)c1ccco1	15.8µM	n[11.4 µM]	n	x	n[11.4 µM]	n[11 µM]
CCOC(=O)c1cc2occc2n1CC(=O)N1CCOCC1	n	n	n	n	n	n
CC(C)Cn1c2nc3ccccc3nc2c2c(=O)n(CCN3CCOCC3)cnc21	n	u	n	n	25µM	n
CCOC(=O)c1c(C)c2c(n1C)CCC/C2=N\O	n	n	3.16µM	n	n	n
N#Cc1ccc(CN2CCC3(CC2)CCN(C(=O)c2cc(C(F)(F)F)cc(C(F)(F)F)c2)CC3)cc1	n[11.4 µM]	n	n	x	n	n
CCCCC(=O)N(Cc1ccc(-c2ccccc2-c2nn[nH]n2)cc1)C(C(=O)O)C(C)C (stereo not given)	x	n	n	x	x	x
CCCC(=O)Nc1nc2ccc(NC(=O)c3ccc(Br)o3)cc2s1	n	u	20µM	n	n	n
